CYP2C19 inhib – inhibitors of human CYP2C19. 96,000 compounds, 21% hits. CYP2C19 Supersomes, luciferin-H EGE luminescence, 30 min. P33261. AID 778. inhibition, % at 5 µM;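 active = CYP2C19 inhibition above a set limit at 5 µM in the primary screen, cut at about 50% in these data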;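 note: plate controls were negative control wells for no effect and 2.5 mM tranylcypromine positive control for full effect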
CYP2C9 activ – increases human cytochrome P450 2C9 activity. P11712. recombinant CYP2C9, luciferin-H conversion, luminescence; active compounds read high; factor 1 = untreated enzyme, 0 = blocked. activation factor at 5 µM. 96,000 compounds, 1.4% hits. AID 1024;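 active = activation factor of 2 or more for CYP2C9 at a 5 µM dose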;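 note: 0 = sulfaphenazole-blocked wells and 1 = vehicle-only wells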
Target sequence (P11712 whole entry, looked up): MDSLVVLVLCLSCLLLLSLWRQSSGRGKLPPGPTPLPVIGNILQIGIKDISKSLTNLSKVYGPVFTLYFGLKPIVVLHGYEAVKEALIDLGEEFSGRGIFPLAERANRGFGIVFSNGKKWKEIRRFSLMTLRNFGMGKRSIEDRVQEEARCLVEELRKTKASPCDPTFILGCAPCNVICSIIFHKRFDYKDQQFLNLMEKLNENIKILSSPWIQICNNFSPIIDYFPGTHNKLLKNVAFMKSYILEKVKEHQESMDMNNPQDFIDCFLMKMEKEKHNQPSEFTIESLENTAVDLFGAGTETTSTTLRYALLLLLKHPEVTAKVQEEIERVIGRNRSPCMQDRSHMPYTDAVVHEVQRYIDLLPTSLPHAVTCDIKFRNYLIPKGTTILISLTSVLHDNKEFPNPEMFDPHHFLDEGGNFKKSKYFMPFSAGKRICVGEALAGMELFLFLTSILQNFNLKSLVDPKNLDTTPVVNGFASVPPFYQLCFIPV
D1 mod – allosterically modulates the human D1 dopamine receptor; P21728; HEK293 D1, CRE-luciferase, dopamine EC30 potentiation; actives deviate in either direction; B-score at 10 µM; 58,000 compounds, 5.9% hits;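 active = luminescence count or its row- and column-corrected plate score outside the 99.7% band of the plate's sample wells, on either side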
hDAT+cocaine – modulates human dopamine transporter uptake under cocaine | 110,000 compounds, 1.3% hits | B-score at 10 µM | LLC-PK1 hDAT cells, [14C]-dopamine uptake with cocaine IC80; actives deviate in either direction | Q01959;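 active = Z score or B-score, a plate-position-corrected score, falls beyond the plate's 99.7% confidence bounds, in either direction; inactive = both scores lie inside the 99.7% bounds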;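 note: scored against the spread of the other compound wells on the same plate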
CYP2C19 act – activators of human cytochrome P450 2C19 | P33261 | AID 1025 | activation factor at 5 µM | recombinant CYP2C19, luciferin-H EGE luminescence; active compounds read high; 0 = fully inhibited enzyme, 1 = untreated enzyme | 96,000 tested, under 10 active;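 active = activation factor of at least 2 at 5 µM in the primary screen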;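 note: 0 = wells with 2.5 mM tranylcypromine and 1 = vehicle-only wells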
CYP2C9 inhib – human CYP2C9 inhibition; P11712; inhibition, % at 5 µM; 96,000 compounds, 20% hits; CYP2C9 Supersomes, luciferin-H conversion, luminescence;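 active = blocking of liver enzyme CYP2C9 beyond about 50% at 5 µM, limit read from the data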
* marks the source's active call; other numbers are inactive results; . = not tested or not shown. Hits are enriched below; roughly 28% of the tested compounds scored in any of these assays.

SMILES | CYP2C19 inhib | CYP2C9 activ | D1 mod | hDAT+cocaine | CYP2C19 act | CYP2C9 inhib
O=C([C@@H]1CC=C[C@@H]2CCN(C3CC3)C(=O)[C@@H]21)N1CCN(c2ccccc2)CC1 | . | . | . | 1.2 | . | .
CCS(=O)(=O)n1nc(-c2ccccc2)nc1SC | 56* | 1.1 | . | 0.057 | 0.4 | -11
Cc1ccccc1OCC(=O)NC1=NCCS1 | 51* | 0.6 | . | 0.54 | 0.5 | 38
CC12CCC(C(=O)N3CCN(C(=O)C45CCC(C)(C(=O)O4)C5(C)C)CC3)(OC1=O)C2(C)C | . | . | 0.98 | . | . | .
Cc1nn(Cc2cccc(C(=O)Nc3ccn(Cc4ccccc4)n3)c2)c(C)c1[N+](=O)[O-] | 8 | 0.8 | . | -1.4 | 0.9 | 24
COC(=O)c1[nH]c2ccccc2c1NC(=O)CN1CCC(C(N)=O)(N2CCCCC2)CC1 | 18 | 0.5 | 1.9 | -0.21 | 0.8 | 49
C=CCN1C(=O)C(CC(=O)Nc2ccccc2)SC1=Nc1c(C)n(C)n(-c2ccccc2)c1=O (stereo not drawn) | 26 | 0.6 | . | -1.2 | 0.7 | 41
CCOC(=O)N1CCC(N2Cc3cccc(C(=O)O)c3C2=O)CC1 | 4 | 0.6 | 0.26 | 0.28 | 1 | 38
CN(c1cccc(NC(=O)CN(c2ccc(C34CC5CC(CC(C5)C3)C4)cc2)S(C)(=O)=O)c1)S(C)(=O)=O | 17 | 0.5 | . | 0.49 | 0.8 | 54*
O=C1NCC(O)=C1C=NC12CC3CC(CC(C3)C1)C2 | -3 | 1.1 | 0.33 | -0.17 | 1 | -9
O=C(c1cccc(C(=O)N2CCN(c3ccccc3F)CC2)c1)N1CCN(c2ccccc2F)CC1 | 82* | 0.3 | -0.88 | 1.1 | 0.2 | 67*
CCn1c(SCC(=O)NCCc2ccccc2)nc2c(c1=O)SC(C)C2 (stereo not drawn) | 76* | 0.1 | . | 0.26 | 0.2 | 92*
C=CCN1c2ccccc2[C@]23C[C@@H](C(=O)OC)N(C(=O)c4cccs4)C2=NC(C(=O)OC)=C(C(=O)OC)[C@H]13 | . | . | . | -0.13 | . | .
CC#CCN1c2ccccc2[C@]23C[C@@H](C(=O)OC)N=C2NC(C(=O)OC)=C(C(=O)OC)[C@H]13 | . | . | . | 1.1 | . | .
FC(F)(F)C(Oc1nc(Nc2ccc(Cl)cc2)nc(N2CCOCC2)n1)C(F)(F)F | . | . | . | -0.37 | . | .
CCOCCCNS(=O)(=O)c1ccc2c(c1)OCCO2 | 29 | 1.5 | 0.27 | 0.14 | 0.7 | -49
CCOc1ccc2nc(NC(=O)C3CCN(c4cnccn4)CC3)sc2c1 | -4 | 1 | 0.78 | -0.13 | 1 | -4
O=C(Nc1ccc(S(=O)(=O)N2CCN(Cc3ccccc3)CC2)cc1)c1cnccn1 | 29 | 0.5 | -1.7 | -0.67 | 0.7 | 52*
O=C(Nc1nccs1)C(=O)c1c[nH]c2ccccc12 | 63* | 0.8 | . | -0.92 | 0.4 | 18
CCC(=O)N/C(=N\OCc1ccc(F)cc1)c1nonc1NC(=O)CC | 65* | 0.9 | . | -1 | 0.3 | 12
C[C@@H](NC(=O)C(=O)c1c[nH]c2ccccc12)c1ccccc1 | . | . | . | -0.61 | . | .
O=C(Nc1ccc(Cl)cc1Cl)C1=Cc2ccccc2OC1 | 10 | 1.2 | . | 0.019 | 0.9 | -16
C/C(N)=C(/C#N)C(=O)CSc1nnc(Nc2ccccc2C)s1 | 60* | 0.6 | . | 0.49 | 0.4 | 45
Cc1cc(NC(=O)CSc2nnc(Cn3c(=O)sc4ccccc43)n2-c2ccccc2C)no1 | . | . | 1.1 | . | . | .
Cc1occc1C(=O)NN=C1C2CC3CC(C2)CC1C3 | . | . | . | 2.5 | . | .
SMILES | CYP2C19 inhib | CYP2C9 activ | D1 mod | hDAT+cocaine | CYP2C19 act | CYP2C9 inhib
CCOC(=O)N1CCN(C(=O)CSc2nc3ccccc3c(=O)n2-c2ccccc2)CC1 | 56* | 0 | -0.22 | 0.45 | 0.4 | 98*
COc1cccc(-n2c(C)nnc2SCC(=O)Nc2ccccc2N2CCOCC2)c1 | 63* | 0.2 | -0.14 | -0.74 | 0.4 | 77*
CCOc1ccccc1NS(=O)(=O)c1ccc(OC)c(OC)c1 | . | . | -1.4 | 0.16 | . | .
CN(Cc1ccccc1)Cc1nc2c([nH]1)c(=O)[nH]c(=O)n2C | -14 | 1.2 | -0.11 | -0.34 | 1.1 | -25
Cc1ccc(CNC(=O)CN2C(=O)C3(OCCCO3)c3ccccc32)cc1 | 62* | 1.1 | . | -0.09 | 0.4 | -11
CCOC(=O)c1ccccc1NC1c2ccccc2C(=O)N1c1cc(C)ccn1 (stereo not drawn) | 96* | 0.2 | . | 0.62 | 0 | 83*
CCCNc1nc2c(c(=O)[nH]c(=O)n2C)n1CCCc1ccccc1 | 17 | 0.9 | 1.1 | -0.83 | 0.8 | 11
Cc1nc2nc(COc3ccccc3)[nH]n2c(=O)c1Cl | 31 | 0.3 | . | -1.1 | 0.7 | 75*
CCOC(=O)C1CCCN(C(=O)c2sc3nc(-c4ccccc4)cn3c2C)C1 (stereo not drawn) | 59* | 0.4 | 0.67 | 0.39 | 0.4 | 56*
CC(OC(=O)c1nsc(Cl)c1Cl)C(=O)NCc1ccco1 (stereo not drawn) | 67* | 0.4 | 0.81 | . | 0.3 | 56*
CCOc1ccc(S(=O)(=O)NCc2cccs2)cc1 | 47 | 0.6 | . | 1.3 | 0.5 | 42
O=C(O)CCCNC(=O)Nc1ccccc1 | . | . | . | -0.34 | . | .
CCCn1c2c(c(O)c(C(=O)Nc3ccc(OCC)cc3)c1=O)CCCC2 | -2 | 0.5 | 0.37 | . | 1 | 52*
CC(C)c1ccc(S(=O)(=O)N2CCN(C(=O)c3cccc(F)c3)CC2)cc1 | 67* | 0.3 | -0.071 | -0.0058 | 0.3 | 67*
COc1cc(C2C(C#N)=C(N)Oc3cc(N)ccc32)cc(OC)c1OC (stereo not drawn) | . | . | 1.7 | -0.71 | . | .
O=C(c1ccc2c(c1)N(Cc1ccccc1)CCS2)N1CCCCC1 | 17 | 0.9 | . | 0.6 | 0.8 | 14
Cc1cc(C(=O)CSc2nnc(N)s2)c(C)n1CCc1ccc(F)cc1 | 96* | 0.1 | -1.7 | -0.072 | 0 | 88*
CCc1nc(SCC(=O)N2c3ccccc3Sc3ccccc32)c2ccccc2n1 | 0 | 0.5 | . | 0.019 | 1 | 53*
CS(=O)(=O)N(Cc1ccccc1)c1ccc(C(=O)NCc2ccccc2)cc1 | 62* | 0.5 | . | 0.027 | 0.4 | 53*
COc1ccc(S(=O)(=O)NCC(=O)N(CC(=O)NCC2CCCO2)c2c(C)cccc2C)cc1 (stereo not drawn) | 20 | 0.3 | 0.031 | -0.23 | 0.8 | 68*
Cc1cc(NC(=O)Nc2cc(C)nn2-c2ccccc2)n(-c2ccccc2)n1 | 14 | 1 | 0.042 | -0.036 | 0.9 | 1
O=C(CNC(=O)Cc1ccccc1)NCC(=O)OCC(=O)c1cccc2ccccc12 | 22 | 3.6* | . | -0.083 | 0.8 | -257
Cc1cc2cc(CN(Cc3nnnn3C3CCCCC3)CC3CCCO3)c(=O)[nH]c2cc1C (stereo not drawn) | 69* | 0.6 | 0.91 | 0.79 | 0.3 | 38
N#CC(C(=O)OC1CCCCC1)c1nc2ccccc2nc1N1CCOCC1 (stereo not drawn) | 6 | 0.9 | 1.5 | -0.0023 | 0.9 | 10
CC(C)(C)C(=O)Nc1sc2c(c1C#N)CCCCC2 | . | . | . | -1.2 | . | .
C(=C\c1nc2ccccc2[nH]1)/c1ccccc1 | 72* | 0.4 | . | 0.96 | 0.3 | 60*
CCCn1c(SCC(=O)OCc2ccccc2)nc2c1c(=O)n(C)c(=O)n2C | -1 | 0.7 | 1.3 | -0.15 | 1 | 26
CCOc1cc(C(=O)Nc2ccc3c4c(cccc24)C(=O)N3CC)cc(OCC)c1OCC | 7 | 0.4 | . | 0.48 | 0.9 | 57*

Bioassay records deposited in PubChem by several laboratories.
